Source: PubChem BioAssay (NCI)
This is part of a sample that, as a whole, favours compounds with a hit. Of some 83,000 tested, about 20% had one in any assay.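 Step 1: grow cells in 96-well plates. Step 2: add test compound at a single concentration. Step 3: incubate 48 h. Step 4: record percent growth.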 Calls of active or inactive are those of the source. The calls were made as follows: active = growth percent below 10; inactive = the rest.

The molecules below were run on NCI-H23 lung (assay: NCI-60 one-dose screen, 48 h (100 = growth as untreated, 0 = no growth, -100 = all killed)). Details: 10 µM unless noted.
In the case of `Cc1ccc2c(c1)nc(-c1ccccc1)n2CC(=O)N=Nc1c(O)[nH]c2ccc(Br)cc12`, the growth is reported as -80.1% (active). For `Cn1nc(C(F)(F)F)cc1-c1cc(Cl)c(COc2ccc(Cl)cc2)c(-c2ccc(Cl)c(C(F)(F)F)c2)c1O`, the growth was -46.7% (active). For `Cc1occc1C(=O)NN1C(=O)/C(=C/C=C/c2ccc([N+](=O)[O-])o2)SC1=S`, the growth was -84.1% (active). In the case of `O=c1cc(-c2ccccc2)oc2cc(OCCCC[P+](c3ccccc3)(c3ccccc3)c3ccccc3)cc(O)c12`, the growth is reported as -93% (active). For `COc1c(F)ccc(C(=O)Nc2ccc3nc(NC(=O)C4CCCN(S(=O)(=O)c5cccc(Br)c5)C4)sc3c2)c1F` (stereo unspecified), the growth was 96.3% (inactive). With `C=C1CC[C@@H]2[C@]3(C)COC(c4cn[nH]c4-c4ccc(F)cc4)O[C@@H]3CC[C@@]2(C)[C@@H]1C/C=C1/C(=O)OCC1O` (stereo partly specified) the growth was -67.3% (active). `CCCCCCCS(=O)(=O)N1CCCC(C(=O)Nc2nc3ccc(NC(=O)c4ccc(F)c(OC)c4F)cc3s2)C1` (stereo unspecified) was tested, and the growth was 27.3% (inactive). `C=C1CCC2C3(C)COC(c4ccccc4)OC3CCC2(C)C1CC(NCc1ccccc1)C1=CCOC1=O` (stereo unspecified) was tested, and the growth was 80.8% (inactive). `O=C(/C=C/Nc1ccc2oc(=O)ccc2c1)c1cc2cc(Br)ccc2oc1=O` was tested, and the growth was 98.8% (inactive). `O=C(Cn1c(/C=C/c2ccccc2)nc2ccccc2c1=O)Nc1ccc(Cl)cc1` was tested, and the growth was 59.8% (inactive). For `CC(C)CCNC(=O)N/C(N)=N/c1nc2ccccc2s1`, the growth was 46.9% (inactive). In the case of `Cn1cc(-c2cc(N)n3nc(-c4c[nH]c5ccccc45)cc3n2)c2cccnc21`, the growth is reported as 47.6% (inactive). `CN(C)c1nc(NCCNS(=O)(=O)c2ccc(C(=O)/C=C/c3ccc(Cl)cc3)cc2)nc(Nc2ccc(F)cc2)n1` was tested, and the growth was -38.6% (active).

What follows are molecules tested on NCI-H226 lung in the same assay as above. Details: 10 µM unless noted.
`CN(C)c1nc(NCCNS(=O)(=O)c2ccc(C3=Nc4c(N)nc(N)nc4NC(c4ccc(C(F)(F)F)cc4)C3)cc2)nc(Nc2ccc(F)cc2)n1` (stereo unspecified) was tested, and the growth was 24.3% (inactive). With `COc1ccc(-c2nc3cc(C)ccc3n2CC(=O)N=Nc2c(O)[nH]c3ccccc23)cc1` the growth was -35.5% (active). `NS(=O)(=O)c1ccc(CCNC(=O)CSc2ccc(-c3ccc(Br)cc3)nn2)cc1` was tested, and the growth was 70.3% (inactive). With `O=C(COc1ccc2c(c1)CCCC(=O)N2)NCc1ccccc1` the growth was 93.9% (inactive). With `CC1=C(C#N)C2=NNCC(c3ccccc3)=NN2C(c2ccccc2)=C1` the growth was 111% (inactive). With `CC1CCCCN1CCCNC(=O)N/C(N)=N/c1nc2ccccc2s1` (stereo unspecified) the growth was 48.5% (inactive). With `Cc1nc(Nc2ccccn2)sc1C(=O)CC(SCC(=O)Nc1ccc(Cl)cc1)c1ccccc1F` (stereo unspecified) the growth was 48% (inactive). With `CCCSc1nc(Nc2ccc(S(N)(=O)=O)cc2)c(C#N)c(-c2cc(OC)c(OC)c(OC)c2)n1` the growth was 32.7% (inactive). With `Clc1cccc(N/N=C/c2c[nH]c3ccc(Br)cc23)n1` the growth was 22.4% (inactive). With `Cc1ccc(S(=O)(=O)c2nc(S(=O)(=O)c3ccc(C)cc3)c(N3CCN(C)CC3)s2)cc1` the growth was 67.3% (inactive). `COc1c(F)ccc(C(=O)Nc2ccc3nc(NC(=O)C4CCCN(S(=O)(=O)c5ccc(C(F)(F)F)cc5)C4)sc3c2)c1F` (stereo unspecified) was tested, and the growth was 81.3% (inactive). `COc1ccc(-c2ccnc(SCc3cc4ccccc4[nH]c3=O)n2)cc1` was tested, and the growth was 63.5% (inactive). With `Cc1ccc(C2=NN(c3nc(-c4cc5ccccc5oc4=O)cs3)C(c3ccc(C)cc3)C2)cc1` (stereo unspecified) the growth was 88.8% (inactive). `COc1c(F)ccc(C(=O)Nc2ccc3nc(NC(=O)C4CCCN(S(=O)(=O)c5cccc(C(F)(F)F)c5)C4)sc3c2)c1F` (stereo unspecified) was tested, and the growth was 93.6% (inactive). With `Cc1ccc(S(=O)(=O)c2nc(S(=O)(=O)c3ccc(C)cc3)c(Cl)s2)cc1` the growth was 1.5% (active). `COc1ccc2c(c1)c(-c1cc3nc(-c4cn(C)c5ncc(Br)cc45)cc(N)n3n1)cn2C` was tested, and the growth was 0.447% (active). `COc1cccc(-c2nc(Nc3ccc(S(N)(=O)=O)cc3)c3ccccc3n2)c1` was tested, and the growth was 25.9% (inactive). For `CCS(=O)(=O)N1CCCC(C(=O)Nc2nc3ccc(NC(=O)c4ccc(F)c(OC)c4F)cc3s2)C1` (stereo unspecified), the growth was 48% (inactive). With `C=C1CCC2C3(C)COC(c4ccccc4)OC3CCC2(C)C1CC(Sc1ccccc1)C1=CCOC1=O` (stereo unspecified) the growth was 10.6% (inactive). `Cc1cccc(-c2nc(Nc3cccc(S(N)(=O)=O)c3)c3ccccc3n2)c1` was tested, and the growth was 54.3% (inactive). `Brc1ccc(-c2n(Cc3ccc4ccccc4c3)c(-c3ccccc3)c(-c3ccccc3)[n+]2Cc2ccc3ccccc3c2)cc1` was tested, and the growth was -51.6% (active). With `Cc1cc2nc3c([nH]c2cc1C)c1ccc(=O)cc1n3CCN(C)C` the growth was 59% (inactive). For `N=C1N=C(SCc2nc3ccccc3[nH]2)NC(=O)/C1=C/c1ccc(Cl)cc1`, the growth was 95.1% (inactive). For `COc1c(F)ccc(C(=O)Nc2ccc3nc(NC(=O)C4CCCN(S(=O)(=O)c5ccc(Br)c(F)c5)C4)sc3c2)c1F` (stereo unspecified), the growth was 80.8% (inactive). In the case of `C=C1CC[C@@H]2[C@]3(C)COC(c4cn[nH]c4-c4ccc(Br)cc4)O[C@@H]3CC[C@@]2(C)[C@@H]1C/C=C1/C(=O)OCC1O` (stereo partly specified), the growth is reported as -83.3% (active). In the case of `Cc1ccc2c(c1)nc(-c1ccccc1)n2CC(=O)N=Nc1c(O)[nH]c2ccc(Br)cc12`, the growth is reported as -72.4% (active). `Cn1nc(C(F)(F)F)cc1-c1cc(Cl)c(COc2ccc(Cl)cc2)c(-c2ccc(Cl)c(C(F)(F)F)c2)c1O` was tested, and the growth was -39.5% (active). For `Cc1occc1C(=O)NN1C(=O)/C(=C/C=C/c2ccc([N+](=O)[O-])o2)SC1=S`, the growth was -18.3% (active). In the case of `O=c1cc(-c2ccccc2)oc2cc(OCCCC[P+](c3ccccc3)(c3ccccc3)c3ccccc3)cc(O)c12`, the growth is reported as -29% (active). In the case of `COc1c(F)ccc(C(=O)Nc2ccc3nc(NC(=O)C4CCCN(S(=O)(=O)c5cccc(Br)c5)C4)sc3c2)c1F` (stereo unspecified), the growth is reported as 88.4% (inactive). In the case of `C=C1CC[C@@H]2[C@]3(C)COC(c4cn[nH]c4-c4ccc(F)cc4)O[C@@H]3CC[C@@]2(C)[C@@H]1C/C=C1/C(=O)OCC1O` (stereo partly specified), the growth is reported as -83.5% (active). With `CCCCCCCS(=O)(=O)N1CCCC(C(=O)Nc2nc3ccc(NC(=O)c4ccc(F)c(OC)c4F)cc3s2)C1` (stereo unspecified) the growth was 31.8% (inactive). `C=C1CCC2C3(C)COC(c4ccccc4)OC3CCC2(C)C1CC(NCc1ccccc1)C1=CCOC1=O` (stereo unspecified) was tested, and the growth was 63.6% (inactive). `O=C(/C=C/Nc1ccc2oc(=O)ccc2c1)c1cc2cc(Br)ccc2oc1=O` was tested, and the growth was 101% (inactive). `O=C(Cn1c(/C=C/c2ccccc2)nc2ccccc2c1=O)Nc1ccc(Cl)cc1` was tested, and the growth was 30.2% (inactive). In the case of `CC(C)CCNC(=O)N/C(N)=N/c1nc2ccccc2s1`, the growth is reported as 52.1% (inactive). `Cn1cc(-c2cc(N)n3nc(-c4c[nH]c5ccccc45)cc3n2)c2cccnc21` was tested, and the growth was 71.2% (inactive). For `CN(C)c1nc(NCCNS(=O)(=O)c2ccc(C(=O)/C=C/c3ccc(Cl)cc3)cc2)nc(Nc2ccc(F)cc2)n1`, the growth was -53.3% (active).
